About 83,000 compounds went through this panel and 20% of them were active in at least one assay; those are over-represented in the sample as a whole.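 Compound tested at a single concentration for 48 hours in 96-well plates; a percent growth value below 10 was scored as active.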 Values without a mark were called inactive. Calls of active or inactive are those of the source.
What was measured:
Experiment in all cases: NCI-60 one-dose screen, 48 h (100 = growth as untreated, 0 = no growth, -100 = all killed)
Conditions in all cases: 10 µM unless noted
SK-MEL-2 melanoma = tested on: SK-MEL-2 melanoma
EKVX NSCLC = tested on: EKVX NSCLC
SN12C renal = tested on: SN12C renal
UO-31 renal = tested on: UO-31 renal
TK-10 renal = tested on: TK-10 renal
ACHN renal = tested on: ACHN renal
CAKI-1 renal = tested on: CAKI-1 renal
A498 renal = tested on: A498 renal
CCRF-CEM leukemia = tested on: CCRF-CEM leukemia
MOLT-4 leukemia = tested on: MOLT-4 leukemia

SMILES | growth (SK-MEL-2 melanoma) | growth (EKVX NSCLC) | growth (SN12C renal) | growth (UO-31 renal) | growth (TK-10 renal) | growth (ACHN renal) | growth (CAKI-1 renal) | growth (A498 renal) | growth (CCRF-CEM leukemia) | growth (MOLT-4 leukemia)
Cc1nn(-c2ccccc2)c(-n2ccnc2)c1/C=N/Nc1nc(-c2ccc(F)cc2)cs1 | 98.1% | 49.5% | 80.3% | 51.2% | 98.3% | 78.9% | 80% | 71.8% | 70.1% | 48.3%
CCCCCCn1c(-c2ccc(C(=O)O/N=C(\N)c3ccc4ccccc4c3)cc2)nc(-c2ccccc2)c1-c1ccccc1 | 88.6% | 18% | 45.6% | -85.4% (active) | 47.4% | 0.0407% (active) | 33.9% | 51.4% | 18.5% | 41.2%
Cc1ccc(S(=O)(=O)Oc2ccc(NC(=O)c3ccc(Cl)cc3)cc2)cc1 | 99.8% | 91.3% | 96.1% | 91.6% | 92.5% | 102% | 100% | 93.9% | 104% | 104%
CCc1cccc2c3c(sc12)C(c1ccc(Cl)cc1)C(C#N)=C(N)O3 (stereo not given) | 40.2% | 48.2% | 38.3% | 38.2% | 69% | 33.7% | 3.05% (active) | 10.8% | 5.24% (active) | 12.2%
C=C1C(=O)O[C@H]2[C@H]1CC/C(COC(=O)CCC(=O)NCCOCCOCC(=O)Nc1ccc(OC)c(C(N)=O)c1O)=C\CC[C@@]1(C)O[C@@H]21 | 89.7% | 94.4% | 92.7% | 92% | 96% | 87.3% | 81.2% | 101% | 53.7% | 97.1%
CC(C)c1cc(C(C)C)c(S(=O)(=O)Oc2ccc(NC(=O)c3ccc(Cl)cc3)cc2)c(C(C)C)c1 | 31.3% | 19.4% | 21.4% | 29.9% | 42.5% | 15.4% | 21.6% | 17.7% | 25.2% | 17.6%
COc1ccc(OC)c(/C=C2\Oc3cc(OCCN4CCC(Cc5ccccc5)CC4)ccc3C2=O)c1 | 105% | 75.6% | 80.8% | 53.8% | 97.7% | 99.7% | 61.4% | 88.6% | 75.6% | 62.4%
COc1cc(C(=O)N2N=C(c3ccc(S(C)(=O)=O)cc3)CC2c2ccco2)cc(OC)c1OC (stereo not given) | 59.1% | 86% | 92.5% | 18.6% | 106% | 48.5% | 43.7% | 76.7% | 42% | 41.5%
CC1Cc2c(ncn3c(-c4ccc(F)cc4)nnc23)N(C)c2ccccc21 (stereo not given) | 99.6% | 32.8% | 19.8% | 27.6% | 21.8% | 44% | 55.5% | 28.3% | 49.3% | 82.1%
C=C1C(=O)O[C@H]2[C@H]1CC/C(COC(=O)CCSSCCC(=O)OC/C1=C/CC[C@@]3(C)O[C@H]3[C@H]3OC(=O)C(=C)[C@@H]3CC1)=C\CC[C@@]1(C)O[C@@H]21 | 52.4% | 12.6% | -45.8% (active) | -88.1% (active) | -33.8% (active) | -85.2% (active) | 20.3% | 72.9% | -23.6% (active) | -26.8% (active)
O=CN1N=C(c2ccc(Nc3ccnc4cc(Cl)ccc34)cc2)CC1c1ccccc1 (stereo not given) | 32.6% | 46.2% | 53.8% | 24.1% | 59.7% | 33.4% | 38.2% | 21.2% | 15% | 13.8%
O=C(N=c1oc2ccccc2cc1-c1cc2ccccc2[nH]1)Nc1ccc(Cl)cc1 | 113% | 88.1% | 92.6% | 61.2% | 151% | 91.3% | 72.2% | 121% | 109% | 95.8%
COc1ccc(N)c(N)c1 | 121% | 105% | 100% | 75.3% | 113% | 97.3% | 94.4% | 95.1% | 83.1% | 96.2%
c1ccc(CO[C@H]2CO[C@H]3[C@@H]2OC[C@@H]3Oc2ccc(Nc3ncnc4ccsc34)cc2)cc1 | 84% | 62.3% | 69.3% | 42% | 99.6% | 72.1% | 74.7% | 33.2% | 77.7% | 64.5%

From PubChem BioAssay (NCI)
